Inconclusive results are not listed. Entries that show only a call come without a potency. Where a structure was tested more than once in an assay, its records may differ in their call. The source made the active and inactive calls. Unless noted, the call rests on the fitted dose curve; in most records, active means well fitted curve in the direction sought with a large enough effect in the repeat runs; inconclusive means weak or mixed curves; inactive means no such curve, though single readings can be large; an effect the other way counts as inactive or inconclusive.
Columns and labels:
[1] = qHTS assay for small molecule agonists of the p53 signaling pathway (AID 651631; calls by dose curve; further: nearly all actives have a fitted effect of over 15% in size; further: potency means the concentration at half of the fitted maximal effect)
How it was run: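 Readout was fluorescence from the LiveBLAzer FRET substrate, applied for 2 h at room temperature after 16 h compound exposure at 37 °C. Cells were the p53RE-bla HCT-116 line, with beta-lactamase driven by p53 response elements.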

[2] = qHTS assay for small molecules that induce genotoxicity in human embryonic kidney cells expressing luciferase-tagged ATAD5 (AID 651632); further: nearly all actives have a fitted effect of over 15% in size
How it was run: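 Luminescence read-out: after 16 hr compound exposure at 37C, ATAD5-luciferase HEK293T cells received Amplite, 30 min RT, then CCD imaging. A rise in signal marks genotoxic stress.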

[3] = qHTS assay for small molecules that induce genotoxicity in human embryonic kidney cells expressing luciferase-tagged ATAD5 - cell viability (AID 651634; calls by dose curve; further: nearly all actives have a fitted effect of over 25% in size)
How it was run: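 HEK293T ATAD5-luc cells, 2,000/well; compound 15.5 hr, 37C/5% CO2; CellTiter-Fluor 30 min, 37C; fluorescence read.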

[4] = qHTS assay for small molecule disruptors of the mitochondrial membrane potential - cell viability (AID 720634; calls by dose curve; further: nearly all actives have a fitted effect of over 20% in size; further: potency means the concentration at half of the fitted maximal effect)
How it was run: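 Luminescence from CellTiter-Glo (ATP content) gave viability in HepG2 cells, read in the same wells as the MMP dye assay after 1 hr compound exposure at 37 C.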

[5] = qHTS assay to test for compound auto fluorescence at 590 nm (red) in HepG2 cells (AID 720674)
How it was run: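 Red autofluorescence (Ex/Em 540/590 nm, Rose Bengal sodium equivalents) was measured in HepG2 cells, 2,000 per well in MEM plus 10% FBS, plated overnight at 37 C. Readings were taken 1 hr after adding 23 nL compound or DMSO, at 37 C and 5% CO2.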

[6] = qHTS assay to test for compound auto fluorescence at 535 nm (green) in HepG2 cells (AID 720675)
[7] = qHTS assay to test for compound auto fluorescence at 460 nm (blue) in HEK293 cells (AID 720678)
How it was run: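 Cells were seeded and left to adhere for 4-5 hr at 37C. Compounds were then pin-transferred. After an overnight incubation at 37C under 5% CO2, intrinsic fluorescence at 405/460 nm was measured and referenced to triamterene.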

[8] = qHTS assay to test for compound auto fluorescence at 535 nm (green) in HEK293 cells (AID 720680)
[9] = qHTS assay to test for compound auto fluorescence at 535 nm (green) in HEK293 cell free culture (AID 720682)
How it was run: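 Compounds were pin-transferred into cell-free DMEM with 10% FBS, and green fluorescence was read at excitation 485 nm and emission 535 nm. Intensities were expressed as fluorescein-equivalent values.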

[10] = qHTS assay to test for compound auto fluorescence at 590 nm (red) in HEK293 cell free culture (AID 720683)
How it was run: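 Red-channel autofluorescence of compounds in culture medium (DMEM, 10% FBS), no cells, measured at 540/590 nm. Rose Bengal sodium is the reference fluorophore for equivalence.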

[11] = qHTS assay to test for compound auto fluorescence at 590 nm (red) in HepG2 cell free culture (AID 720684)
How it was run: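 Cell-free; medium MEM + 10% FBS; compound or DMSO added by pintool; read Ex 540/Em 590 nm; Rose Bengal sodium as red reference fluorophore.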

[12] = qHTS assay to test for compound auto fluorescence at 460 nm (blue) in HepG2 cell free culture (AID 720685)
How it was run: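 Cell-free plates of MEM plus 10% FBS received 23 nL compound or DMSO vehicle; blue-channel (405/460 nm) intensity scored against triamterene as reference fluorophore.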

[13] = qHTS assay to test for compound auto fluorescence at 535 nm (green) in HepG2 cell free culture (AID 720686)
[14] = qHTS assay to test for compound auto fluorescence at 460 nm (blue) in HepG2 cells (AID 720687)
How it was run: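 Blue-channel autofluorescence (Ex/Em 405/460 nm, triamterene-equivalent) was measured after 1 hr compound exposure at 37 C, 5% CO2. Cells were HepG2, plated overnight at 37 C in MEM plus 10% FBS.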

[15] = molecular target: Glucocorticoid receptor (Homo sapiens) (UniProt P04150); assay: qHTS assay to identify small molecule agonists of the glucocorticoid receptor (GR) signaling pathway (AID 720691; active means well fitted activation curve with a large enough effect in the signal ratio in the repeat runs, not every such curve was filed as active; the % refers to the signal ratio)
Sequence of Glucocorticoid receptor (Homo sapiens) (P04150 whole entry, looked up): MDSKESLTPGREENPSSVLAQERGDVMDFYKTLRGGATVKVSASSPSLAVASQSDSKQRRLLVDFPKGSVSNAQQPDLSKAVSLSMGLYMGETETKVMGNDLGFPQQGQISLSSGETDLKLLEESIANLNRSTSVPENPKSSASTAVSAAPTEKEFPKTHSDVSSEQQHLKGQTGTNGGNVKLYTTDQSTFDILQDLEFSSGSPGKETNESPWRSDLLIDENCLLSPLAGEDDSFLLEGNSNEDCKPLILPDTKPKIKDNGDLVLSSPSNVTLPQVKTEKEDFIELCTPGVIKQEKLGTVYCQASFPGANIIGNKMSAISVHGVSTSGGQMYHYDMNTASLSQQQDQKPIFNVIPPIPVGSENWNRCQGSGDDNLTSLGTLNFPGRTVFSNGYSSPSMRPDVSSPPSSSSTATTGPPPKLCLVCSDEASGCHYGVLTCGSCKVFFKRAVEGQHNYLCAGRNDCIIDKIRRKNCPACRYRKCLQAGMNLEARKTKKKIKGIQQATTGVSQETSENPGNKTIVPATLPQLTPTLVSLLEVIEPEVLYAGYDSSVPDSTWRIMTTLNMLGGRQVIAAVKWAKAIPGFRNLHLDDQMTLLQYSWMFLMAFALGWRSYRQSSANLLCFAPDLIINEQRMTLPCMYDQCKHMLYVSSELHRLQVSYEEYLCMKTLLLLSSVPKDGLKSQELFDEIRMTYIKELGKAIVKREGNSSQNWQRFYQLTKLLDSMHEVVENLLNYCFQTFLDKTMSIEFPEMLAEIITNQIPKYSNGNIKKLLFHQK
How it was run: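 HeLa GR-bla reporter line; cells pre-incubated 4 h, compound in DMSO 18 h at 37 C; LiveBLAzer B/G FRET substrate 2 h RT; fluorescence intensity read-out.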

[16] = molecular target: Glucocorticoid receptor (Homo sapiens) (UniProt P04150); assay: qHTS assay to identify small molecule antagonists of the glucocorticoid receptor (GR) signaling pathway (AID 720692; active means well fitted inhibition curve with a large enough effect in the signal ratio in the repeat runs, not every such curve was filed as active; the % refers to the signal ratio)
How it was run: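 Read-out: beta-lactamase FRET substrate fluorescence, 2 h at room temperature, in HeLa cells stably carrying a GRE-driven bla reporter. Compounds were co-incubated with 5 nM dexamethasone agonist (final) for 18 h at 37 C.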

[17] = qHTS assay to test for compound auto fluorescence at 460 nm (blue) in HEK293 cell free culture (AID 720681)
How it was run: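 Blue fluorescence (Ex 405/Em 460 nm, triamterene-equivalent) was read immediately after pin transfer of compound or DMSO into medium (DMEM, 10% FBS) without cells.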

[18] = qHTS assay for small molecule agonists of the p53 signaling pathway - cell viability (AID 651633; calls by dose curve; further: nearly all actives have a fitted effect of over 30% in size; further: potency means the concentration at half of the fitted maximal effect)
How it was run: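 Viability counter-read: CellTiter-Glo luminescence (30 min, room temperature) in the same p53RE-bla plates. These plates had been exposed to compounds for 16 h at 37 C.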

[19] = qHTS assay for small molecule disruptors of the mitochondrial membrane potential (AID 720635); further: potency means the concentration at half of the fitted maximal effect
How it was run: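 Mitochondrial membrane potential tracked with Mito-MPS dye, red aggregates (ex 540/em 590 nm) against green monomers (ex 490/em 535 nm). Compound treatment 1 hr at 37C, dye 30 min in HepG2.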

[20] = qHTS assay to test for compound auto fluorescence at 590 nm (red) in HEK293 cells (AID 720679)
How it was run: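 Each well held 2,000 HEK293 cells in medium containing 10% dialyzed FBS. Following 4-5 hr attachment at 37C, 23 nL test compound or DMSO was added; plates sat overnight, and red fluorescence (540/590nm) was recorded.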

Row | SMILES | Potency [1] | Potency [2] | Potency [3] | Potency [4] | outcome [5] | outcome [6] | outcome [7] | outcome [8] | outcome [9] | outcome [10] | outcome [11] | outcome [12] | outcome [13] | outcome [14] | outcome [15] | Potency [16] | outcome [17] | Potency [18] | Potency [19] | outcome [20]
1 | CCCN(CC1CC1)c1c([N+](=O)[O-])cc(C(F)(F)F)cc1[N+](=O)[O-] | inactive | inactive | inactive | inactive | inactive | inactive | inactive | inactive | inactive | inactive | inactive | inactive | inactive | inactive | inactive | inactive | – | – | – | –
2 | O=C(CBr)OCc1ccccc1 | inactive | inactive | inactive | inactive | inactive | inactive | inactive | inactive | inactive | inactive | inactive | inactive | inactive | inactive | inactive | inactive | inactive | – | – | –
3 | CO/C=C(/C(=O)OC)c1ccccc1COc1cccc(C(F)(F)F)n1 | 8.63 µM (active) | – | inactive | – | inactive | inactive | inactive | inactive | inactive | inactive | inactive | inactive | inactive | inactive | – | – | inactive | inactive | 6.85 µM (active) | inactive
4 | S=C=NCc1ccccc1 | 69.3 µM (active) | – | – | inactive | – | inactive | inactive | inactive | inactive | inactive | inactive | inactive | inactive | inactive | inactive | inactive | – | inactive | 55 µM (active) | inactive
5 | Cc1ccccc1C(=O)Nc1cccc(OC(C)C)c1 | inactive | – | inactive | – | inactive | inactive | inactive | inactive | inactive | inactive | inactive | inactive | inactive | inactive | inactive | inactive | inactive | – | 30.6 µM (active) | –
6 | C=CC(=O)OCC(C)C | inactive | – | inactive | – | inactive | inactive | inactive | inactive | inactive | inactive | inactive | inactive | inactive | inactive | inactive | – | inactive | inactive | – | inactive
7 | CCOP(=S)(OCC)Oc1nc(Cl)c(Cl)cc1Cl | inactive | – | inactive | 6.87 µM (active) | inactive | inactive | inactive | inactive | inactive | inactive | inactive | inactive | inactive | inactive | inactive | inactive | – | 54.6 µM (active) and inactive | – | –
8 | Cn1sc(Cl)cc1=O | inactive | – | inactive | inactive | inactive | inactive | inactive | inactive | inactive | inactive | inactive | inactive | inactive | inactive | inactive | inactive | inactive | – | inactive | inactive
9 | C=CC(=O)OC(C)(C)C | inactive | inactive | inactive | – | – | inactive | inactive | inactive | inactive | inactive | inactive | inactive | inactive | – | inactive | inactive | inactive | – | – | inactive
10 | CCOc1nc(F)cc2nc(S(=O)(=O)Nc3c(Cl)cccc3Cl)nn12 | inactive | inactive | – | inactive | inactive | inactive | inactive | inactive | inactive | inactive | inactive | inactive | inactive | inactive | inactive | inactive | inactive | – | inactive | inactive
11 | CCC(Cl)CCl (centres undefined) | – | inactive | inactive | inactive | inactive | inactive | inactive | inactive | inactive | inactive | inactive | inactive | inactive | inactive | – | – | inactive | inactive | – | inactive
12 | CCn1cc[n+](C)c1 | – | inactive | – | inactive | inactive | inactive | inactive | inactive | inactive | inactive | inactive | inactive | inactive | inactive | – | – | inactive | inactive | – | inactive
13 | C=COC(C)=O | – | inactive | inactive | inactive | inactive | inactive | inactive | inactive | inactive | inactive | inactive | inactive | inactive | inactive | – | – | inactive | inactive | – | inactive
14 | OCCCBr | – | inactive | inactive | inactive | inactive | inactive | inactive | inactive | inactive | inactive | inactive | inactive | inactive | inactive | inactive | inactive | inactive | inactive | – | inactive
